Screen size: about 360,000 compounds; about 2,100 (0.58%) were called active.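 The calls were made as follows: active = inhibition at 20 µM, scaled to each plate's controls, above about 33% (limit read from the data); inactive = the rest.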 This excerpt belongs to a sample that is enriched for actives.
The compounds below were run against 26S proteasome non-ATPase regulatory subunit 14 (Homo sapiens) (UniProt O00487) (assay: inhibition of 26S proteasome subunit Rpn11 – biochemical, fluorescence polarization, uHTS, primary screen (AID 588493)). Conditions: human 26S proteasome, Ub4-pepOG fluorescence polarization; at 20 µM; stronger effect = higher value; 20S core pre-blocked with epoxomicin.
Sequence of 26S proteasome non-ATPase regulatory subunit 14 (Homo sapiens) (O00487 whole entry, looked up): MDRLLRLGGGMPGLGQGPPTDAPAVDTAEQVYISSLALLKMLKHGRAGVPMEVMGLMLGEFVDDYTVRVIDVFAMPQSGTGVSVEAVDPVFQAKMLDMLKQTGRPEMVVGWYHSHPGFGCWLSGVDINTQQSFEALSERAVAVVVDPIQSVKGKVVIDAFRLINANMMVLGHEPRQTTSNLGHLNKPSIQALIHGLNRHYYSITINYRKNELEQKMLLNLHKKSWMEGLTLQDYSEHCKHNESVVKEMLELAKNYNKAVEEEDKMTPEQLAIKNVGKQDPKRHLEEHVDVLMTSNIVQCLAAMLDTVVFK

SMILES	inhibition
CCN1CCCC1CNC(=O)c1cc2cc(OC)c(OC)cc2[nH]1 (stereo not drawn)	-10.4% (inactive)
Cn1c(C(=O)N2CCC(C(N)=O)CC2)cc2c(=O)n(C)c3ccccc3c21	-3.7% (inactive)
Cc1ccc2cc(C#N)c(NCCNC(=S)NCCCN3CCOCC3)nc2c1	50.7% (active)
CCC(C)C(CO)NC(=O)/C=C/[C@H]1O[C@@H](n2cnc3c(NC(=O)c4ccccc4)ncnc32)[C@H](O)[C@@H]1O (stereo partly drawn)	-5.5% (inactive)
CCN(CC)CCn1c2c(c(SCC(=O)Nc3ccc(C(C)C)cc3)nc1=O)CCC2	0.3% (inactive)
Cc1cc(OCC(=O)NCC(O)c2ccccc2)c2c(C)c(C)c(=O)oc2c1 (stereo not drawn)	-2.1% (inactive)
Cc1c(C=O)n(C)n(-c2ccccc2)c1=O	8.1% (inactive)
CC(C)Oc1ccc(/C=C(\NC(=O)/C=C/c2ccco2)C(=O)NCCc2nc3ccccc3[nH]2)cc1	53.9% (active)
Cc1c(CCC(=O)N[C@@H](CC(C)C)C(=O)O)c(=O)oc2c(C)c3oc4c(c3cc12)CCCC4	-8.5% (inactive)
O=C(CCS(=O)(=O)c1cccc2nonc12)NCCc1ccccc1Cl	179% (active)
CN=c1scc(-c2cc(OC)ccc2OC)n1/N=C/c1c(C)[nH]c2ccccc12	56.4% (active)
Cc1cccc(C(=O)N2CCC(c3nc4ccccc4s3)CC2)c1	-7.6% (inactive)
CC(=O)Nc1c2c(nn1-c1ccc(C)cc1C)CS(=O)C2 (stereo not drawn)	1.3% (inactive)
O=C(O)C1C2C=CC(O2)C1C(=O)NCCc1cccc(Cl)c1 (stereo not drawn)	1% (inactive)
Cc1cccc(OCC(=O)NCCNC(=O)c2cccnc2)c1	2.9% (inactive)
CCOc1ncccc1C(=O)OCC(=O)Nc1cccc(S(=O)(=O)N2CCCCCC2)c1	1.7% (inactive)
NC(=NC(=O)c1ccccc1)C1=C(O)CCC1=O	-7.5% (inactive)
COc1cc(OC)cc(C(=O)NCCCn2ccnc2)c1	0.7% (inactive)
Cc1ccccc1CSCC(=O)NC(=O)NC(C)(C)C	4.3% (inactive)
Cc1cccc(OCc2nnc(SCn3nnc4ccccc4c3=O)o2)c1	6.8% (inactive)
O=[N+]([O-])c1ccc(C(S(=O)(=O)Cc2ccccc2)S(=O)(=O)Cc2ccccc2)cc1	-4% (inactive)
O=C(CCN1CCN(C/C=C/c2ccccc2)CC1)Nc1cccc(F)c1	2.3% (inactive)
Cc1c(NC(=O)CSc2nnc(-c3cccnc3)n2N)c(=O)n(-c2ccccc2)n1C	0% (inactive)
COc1cc(/C=C2/SC(=S)N(Cc3ccccc3)C2=O)cc(OC)c1O	49.6% (active)

SMILES	inhibition
COc1cccc(/C=N/NC(=O)c2[nH]nc3c2CCc2ccccc2-3)c1O	52.1% (active)
CC(C)c1c(C(=O)N/N=C/c2ccccc2C(=O)O)nnn1-c1nonc1N	-1.4% (inactive)
O=S(=O)(c1cccc(S(=O)(=O)N2CCC(n3nnc4ccccc43)CC2)c1)N1CCCCC1	4.9% (inactive)
COc1ccc(C(=O)NCc2ccc(Cl)cc2)cc1S(=O)(=O)N1CCCC1	-4.5% (inactive)
CCOC(=O)N1CCC(NC(=O)C(NS(=O)(=O)c2ccc3c(c2)CCN3C(=O)CC)C(C)C)CC1 (stereo not drawn)	46.5% (active)
COCC(=O)N1CCCC(C(=O)c2ccc(C(F)(F)F)cc2)C1 (stereo not drawn)	-0.9% (inactive)
CC(C)(C)C(=O)Nc1c(Br)c(C2CC2)nn1-c1ccccc1	9.6% (inactive)
COc1ccc(-c2ccnc(SCC(=O)N3CCOCC3)n2)cc1	-4% (inactive)
O=C(CSc1ccc2nnc(-c3ccccc3)n2n1)N1CCCc2ccccc21	39.2% (inactive)
O=C(COc1cccc(F)c1)Oc1ccc(C(=O)c2ccccc2)cc1	43% (active)
Cc1nc2ccc(NC(=O)C3CCCCC3)cc2s1	-1.1% (inactive)
CN(C)CCn1c2c(c(SCC(=O)Nc3ccccc3C(F)(F)F)nc1=O)CCCC2	-0.6% (inactive)
COc1ccc(-c2cn(-c3ccc(C)cc3)c(=O)n2CC(=O)Nc2ccc(OC)c(OC)c2)cc1	6.4% (inactive)
Cc1ccc(NC(=O)CN(C)Cc2ccc(F)cc2)c([N+](=O)[O-])c1	-8.1% (inactive)
O=C(Nc1ccc(-c2nnc(-c3ccccc3)o2)cc1)c1ccc(Br)o1	56.9% (active)
COc1cccc(NC(=O)C2(C)CCN2C(=O)CCC2CCCC2)c1 (stereo not drawn)	-22.2% (inactive)
C=CCn1c(SCC(=O)NC(=O)Cc2ccccc2)nc2ccccc2c1=O	0.5% (inactive)
O=C(Nc1cccc(Cl)c1)c1cc(S(=O)(=O)N2CCCCC2)c[nH]1	3.9% (inactive)
COCCNC(=S)N/N=C/c1c(C)[nH]c2ccccc12	17% (inactive)
NC(N)=N/N=C/c1ccc(OCc2ccc(Cl)cc2Cl)cc1	51.4% (active)
CC(=O)Oc1cc2c(C(=O)NCCN3CCOCC3)c(C)oc2c2ccccc12	-0.1% (inactive)
Cc1ccc(NC(=O)NNC(=O)c2sccc2-n2cccc2)cc1	-1.9% (inactive)
O=C(CSc1nnc(-c2cccnc2)n1CCc1ccccc1)NCc1ccccc1	-6.8% (inactive)
Cc1cccc(N(C(=O)c2sc(C)nc2C)C(C(=O)NCC2CCCO2)c2ccccc2)c1 (stereo not drawn)	-7.9% (inactive)

SMILES	inhibition
COc1cccc(C2CC(c3ccccc3)=NN2S(=O)(=O)c2ccccc2)c1OC (stereo not drawn)	1.8% (inactive)
Cc1cc(C)cc(NC(=S)NCCCN2CCOCC2)c1	0.3% (inactive)
COC(=O)C1=C(C)NC2=C(C(=O)c3ccccc32)C1c1ccc(-c2ccc(C(=O)O)cc2)o1 (stereo not drawn)	67.4% (active)
Cc1cc(C)c2cc(CN(Cc3cccs3)Cc3nnnn3CC3CCCO3)c(=O)[nH]c2c1 (stereo not drawn)	-19.3% (inactive)
CC(=O)O[C@H]1c2ccccc2-c2ccccc2[C@@H]1OC(C)=O	-2.7% (inactive)
COc1ccc(Cc2cc(-c3ccc(F)cc3)n[nH]c2=O)cc1	-2% (inactive)
N#CCC(=O)Nc1ccc(C(=O)OCC(=O)Nc2sc3c(c2C#N)CCCC3)cc1	39.6% (inactive)
Cc1ccc(S(=O)(=O)N2[C@@H](c3ccc(Br)cc3)C(C(=O)O)=C[C@H]2CC2CCCC2)cc1	14.1% (inactive)
CC(=O)N1c2ccccc2N(Cc2ccc([N+](=O)[O-])cc2)C(=O)C1(C)C	-1.8% (inactive)
CC(=O)c1ccc(NC(=S)N(Cc2ccccc2)C(C)C2CC2)cc1 (stereo not drawn)	8.8% (inactive)
CN1CCNC(=O)C1CC(=O)N1CC=C(c2ccc(F)cc2)CC1 (stereo not drawn)	-2.3% (inactive)
Cc1ccc(-c2nnc(-c3ccc(NC(=O)c4cccs4)cc3)o2)cc1	149% (active)
CC(Sc1nc2c([nH]c3ccccc32)c(=O)n1C)c1ccccc1 (stereo not drawn)	-0.4% (inactive)
CC1(c2ccccc2)NC(=O)N(CC(=O)N2CC(=O)Nc3ccccc32)C1=O (stereo not drawn)	-0.8% (inactive)
CC(=O)c1sc(N/N=C/c2ccc(C(C)C)cc2)nc1C	42.3% (active)
CCCCCOc1ccc(/C=C/C(=O)NCCc2nc3ccccc3[nH]2)cc1OC	-4.2% (inactive)
COc1ccc(-c2nc3n(c2Br)CCC3)cc1	6.5% (inactive)
CCCOC(=O)c1ccc(N2C(=O)c3ccccc3C2=O)cc1	0.9% (inactive)
COc1ccc(CNc2c(CO)cnc3c2cnn3C)cc1	-6.6% (inactive)
Cc1csc(=O)n1CCC(=O)OCC(=O)Nc1ccc(N2CCOCC2)cc1	-1.7% (inactive)
Cc1cc(/C=C2/SC(=O)N(CC(=O)N3CCCC3)C2=O)ccc1N1CCOCC1	59.6% (active)
CC(C)(C)NC(=O)NC(=O)CN1CCC(Cc2ccccc2)CC1	2.6% (inactive)
CC(O)c1nc2ccccc2n1Cc1ccc([N+](=O)[O-])cc1 (stereo not drawn)	1.9% (inactive)
O=C1NC(=O)C2C1C(c1ccc([N+](=O)[O-])cc1)=NN2Cc1ccccc1 (stereo not drawn)	50.8% (active)

SMILES	inhibition
O=C(COCc1cc(-c2ccc3c(c2)OCO3)on1)N1CCN(c2cccc(Cl)c2)CC1	6.1% (inactive)
COc1ccc(NC(=O)Cn2nnc(C(=O)NCCc3ccc(OC)c(OC)c3)c2N)cc1	7% (inactive)
O=C(CSc1nc2ccccc2c(=O)[nH]1)Nc1nc(-c2ccc(Br)cc2)cs1	132% (active)
COCCCNC(=O)c1ccc(CNS(=O)(=O)c2ccc(NC(C)=O)cc2)cc1	-1.2% (inactive)
CCCC1C(c2ccccc2)C(C#N)(C#N)C2(C#N)CC1(N)NC2=O (stereo not drawn)	3% (inactive)
O=P(c1ccc2c(c1)OCCO2)(N1CCOCC1)N1CCOCC1	2.8% (inactive)
CCOc1ccc(C(=O)Nc2ccc(S(=O)(=O)NCC3CCCO3)cc2)cc1OCC (stereo not drawn)	-3.2% (inactive)
COc1ccc(NC(=O)Cn2c(-c3ccc(OC)cc3)cn(-c3ccc(C)cc3)c2=O)cc1	43.4% (active)
Cc1ccc(NC(=O)c2c(NC(=O)CCC(=O)O)sc3c2CCCCC3)cc1	40.1% (active)
CC1(C)C(C=C(Cl)Cl)C1C(=O)N(Cc1ccc(Cl)cc1)C1CCS(=O)(=O)C1 (stereo not drawn)	-6.8% (inactive)
O=C(CCS(=O)(=O)c1ccc(Br)cc1)NCCc1ccc(Cl)cc1	-2.9% (inactive)
C=CCc1ccc(OCCOc2cccc(/C=N/n3cnnc3)c2)c(OC)c1	-5.7% (inactive)
CCn1c(Cc2ccc(OC)cc2)nnc1SCC(=O)Nc1ccc(N2CCOCC2)cc1	5% (inactive)
COc1ccc2[nH]c(=O)c(CNc3ccc(C)c(C)c3)cc2c1	-2.9% (inactive)
Cn1nnnc1SCC(=O)Nc1ccccc1C(=O)NC1CC1	5.5% (inactive)
C=CCn1c(=S)[nH]c2scc(-c3ccco3)c2c1=O	48.1% (active)
O=C(COC(=O)c1n[nH]c2ccccc12)Nc1ccccc1Br	0.1% (inactive)
CCc1ccc(-c2cc(C(=O)NCc3ccco3)c3ccccc3n2)s1	40.1% (active)
COC(=O)c1c(CCl)noc1C(=O)NC(C)C	-0.8% (inactive)
COC(=O)c1ccc(CNC(=O)c2ccc3oc(C(C)C)nc3c2)cc1	-13.2% (inactive)
COCCCNC(=S)NCCNc1nc2cc(C)c(C)cc2cc1C#N	-1.6% (inactive)

Reference: PubChem BioAssay AID588493 (Sanford-Burnham Center for Chemical Genomics, 2011)
